# Measurements: PubChem BioAssay (NCI)
# This is part of a sample that, as a whole, favours compounds with a hit. Of some 79,000 tested, about 15% had one in any assay. A number with no mark means an inactive call. Activity calls are given as the source filed them. No stated cut-off is given here; in the data, active means growth inhibition above about 70%; inactive means the rest.
# Columns and labels:
# [1] = NCI Yeast Anticancer Drug Screen. Data for the rad50 strain (AID 155);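 further: 0% = growth of vehicle-only cultures of the same strain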; settings: S. cerevisiae rad50 strain growth inhibition; at 50.0 µM; active compounds read high
# Summary of the method: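 Vehicle-treated cultures provide the reference for the growth inhibition reported for compound-exposed, repair-deficient yeast.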
# [2] = NCI Yeast Anticancer Drug Screen. Data for the mec2-1 strain (AID 157); settings: S. cerevisiae mec2-1 strain, at 50.0 µM, active compounds read high
# Summary of the method: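 Readout is yeast growth inhibition, normalised to vehicle-treated controls, in the mec2-1 strain exposed to compound.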
# [3] = NCI Yeast Anticancer Drug Screen. Data for the sgs1 mgt1 strain (AID 161);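 further: 0% = growth of cultures given vehicle only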; settings: S. cerevisiae sgs1 mgt1 strain, at 50.0 µM, active compounds read high
# Summary of the method: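 Percent growth inhibition was derived by comparing compound-exposed mutant yeast with vehicle-exposed cultures. The strain carries alterations in DNA damage repair.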
# [4] = NCI Yeast Anticancer Drug Screen. Data for the cln2 rad14 strain (AID 165);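 further: 0% = growth equal to vehicle treated cultures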; settings: S. cerevisiae cln2 rad14 strain, at 50.0 µM, active compounds read high
# Summary of the method: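 Relative to vehicle controls, growth inhibition of compound-treated cln2 rad14 yeast was recorded.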
# [5] = NCI Yeast Anticancer Drug Screen. Data for the bub3 strain (AID 167); settings: S. cerevisiae bub3 mutant strain, at 50.0 µM, active compounds read high
# Summary of the method: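 Mutant yeast screening strain plus compound; vehicle-treated cultures serve as the 0% inhibition reference.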
# [6] = NCI Yeast Anticancer Drug Screen. Data for the mlh1 rad18 strain (AID 175); settings: S. cerevisiae mlh1 rad18 strain growth inhibition; at 50.0 µM; active compounds read high
# Summary of the method: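 Test agents were incubated with a yeast strain of defined genotype (DNA damage repair defect). Inhibition of growth was derived by comparison with vehicle-exposed cultures.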
Compound,growth inhibition [1],growth inhibition [2],growth inhibition [3],growth inhibition [4],growth inhibition [5],growth inhibition [6]
O=C(O)/C(=C(\CO)c1ccccc1)c1ccccc1,7.15%,9.25%,11%,24.4%,3.25%,26.7%
O=C(CN1CCCC1)Nc1ccc2sc3ccccc3c(=O)c2n1,17.2%,-29.7%,-5.75%,21.6%,11%,3.55%
CC(C)(C)c1cc(O)c(C(=O)O)cc1O,39.6%,29.6%,44.8%,17.6%,-3.9%,33.9%
Cn1cc(-n2[nH]c(=O)n(-c3ccccc3)c2=O)c(=O)n(C)c1=O,-50%,8.2%,-1.1%,-21.3%,16.1%,13.3%
CC(=O)CCc1ccc(OC(=O)C(Cl)Cl)cc1,27%,12.1%,18.7%,13.8%,13.9%,29.6%
O=S1(=O)CCNc2ccccc2O1,-3.15%,-6.4%,-3.55%,-15.2%,7.2%,3.15%
Cc1nc(C)c(CC#N)s1,-9.25%,-10%,-1.75%,-15.1%,-2%,13.7%
CCCCNC(=O)Nc1nc2ccccc2s1,25.3%,2.15%,11.5%,38%,-3%,-1.7%
CC1(C)S/C(=C\c2ccccc2)c2nc3ccccc3c(=O)n21,-6.8%,-7.2%,-16.1%,2.3%,-0.4%,-21.4%
Cc1ccc(N=Nc2ccc(N)cc2C)c(S(N)(=O)=O)c1,40.3%,4.05%,51.3%,5.05%,61.8%,49%
COc1ccc(C2NCCCC2c2ccccc2)cc1 (centres undefined),-46.3%,-29.4%,-2.65%,14.8%,-40.2%,-11.1%
CCCCCCCC(=O)Oc1cccc(C)c1,-0.9%,-3.3%,-8.6%,-10.3%,-7.35%,2.2%
O=C1C=C2SCCN2C(=O)C1,-5.9%,-33.8%,-9.15%,-2.85%,-5.85%,14.9%
Fc1ccc(NC(=S)Nc2ccccn2)cc1,4.05%,-6.4%,-4.25%,-59.5%,6.05%,19.9%
CC1=CC2C3C(=O)NC(=O)C3C1C1C3C(=O)NC(=O)C3C21 (centres undefined),-25%,-3.9%,1.2%,-18.6%,2.45%,16.4%
NC1(C(=O)O)CCCCC1,-11.3%,-7.5%,-30.7%,-34.7%,-12.9%,-18.4%
CCOc1ccc(/C(O)=C/c2nc3ccccc3nc2/C=C(\O)c2ccc(OCC)cc2)cc1,-2.1%,-13.7%,16.4%,-0.75%,36%,13.6%
O=C(O)CNC(=O)Cc1ccccc1,-29.8%,-12.6%,-1.1%,10.2%,-38.6%,-7.3%
O=[N+]([O-])c1cccc(S/N=C/c2c(O)ccc3ccccc23)c1,98.5% (active),99.1% (active),99.2% (active),72.8% (active),98.5% (active),97.8% (active)
